According to the supplement of paper PMC11732987, “Enantioselective OTUD7B fragment discovery through chemoproteomics screening and high-throughput optimisation” (Communications Chemistry, 2025):

Experiments:
Assay in all cases: log2 ratio of Biotin-Ahx-Ub-VS probe labelling (fragment/DMSO); higher = less target engagement (more negative = stronger competition), active = hit call of the paper (q ≤ 0.05, log2 ratio ≤ -1)
Settings in all cases: compound concentration: 200 uM; treatment time: 3 h
USP9X = USP9X (UniProt Q93008)
Outline: (§1)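 Using Biotin-Ahx-Ub-VS at 0.5 µM final for 1 h, DUBs were labelled in HEK293T lysate (495 µg per sample) that had first been treated in triplicate with fragment at 200 µM or vehicle for 3 h. NeutrAvidin enrichment, LysC and trypsin digestion and diaPASEF LC-MS/MS followed. Spectronaut label-free quantities were global-median-normalised. Values are average log2 fragment/vehicle ratios by unpaired t-test, using proteins with ≥2 unique peptides.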

UniProt O00487 = biological target: UniProt O00487
Outline: as §1

UniProt O00507 = biological target: UniProt O00507
Outline: as §1

UniProt P51784 = biological target: UniProt P51784
Outline: as §1

UniProt Q5T2D3 = biological target: T1, UniProt Q5T2D3
T1 sequence (whole entry): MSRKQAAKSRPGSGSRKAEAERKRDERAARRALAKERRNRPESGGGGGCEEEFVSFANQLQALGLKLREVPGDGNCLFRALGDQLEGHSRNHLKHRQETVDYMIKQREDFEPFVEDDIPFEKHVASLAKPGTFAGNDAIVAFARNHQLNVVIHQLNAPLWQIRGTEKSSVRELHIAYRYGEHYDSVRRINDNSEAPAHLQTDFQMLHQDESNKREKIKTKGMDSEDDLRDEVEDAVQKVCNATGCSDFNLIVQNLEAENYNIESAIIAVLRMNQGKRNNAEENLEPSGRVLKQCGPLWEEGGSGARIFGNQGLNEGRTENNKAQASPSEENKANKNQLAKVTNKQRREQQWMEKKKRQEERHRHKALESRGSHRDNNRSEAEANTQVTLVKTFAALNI
Outline: as §1

UniProt Q8TE49 = biological target: T2, UniProt Q8TE49
T2 sequence (whole entry): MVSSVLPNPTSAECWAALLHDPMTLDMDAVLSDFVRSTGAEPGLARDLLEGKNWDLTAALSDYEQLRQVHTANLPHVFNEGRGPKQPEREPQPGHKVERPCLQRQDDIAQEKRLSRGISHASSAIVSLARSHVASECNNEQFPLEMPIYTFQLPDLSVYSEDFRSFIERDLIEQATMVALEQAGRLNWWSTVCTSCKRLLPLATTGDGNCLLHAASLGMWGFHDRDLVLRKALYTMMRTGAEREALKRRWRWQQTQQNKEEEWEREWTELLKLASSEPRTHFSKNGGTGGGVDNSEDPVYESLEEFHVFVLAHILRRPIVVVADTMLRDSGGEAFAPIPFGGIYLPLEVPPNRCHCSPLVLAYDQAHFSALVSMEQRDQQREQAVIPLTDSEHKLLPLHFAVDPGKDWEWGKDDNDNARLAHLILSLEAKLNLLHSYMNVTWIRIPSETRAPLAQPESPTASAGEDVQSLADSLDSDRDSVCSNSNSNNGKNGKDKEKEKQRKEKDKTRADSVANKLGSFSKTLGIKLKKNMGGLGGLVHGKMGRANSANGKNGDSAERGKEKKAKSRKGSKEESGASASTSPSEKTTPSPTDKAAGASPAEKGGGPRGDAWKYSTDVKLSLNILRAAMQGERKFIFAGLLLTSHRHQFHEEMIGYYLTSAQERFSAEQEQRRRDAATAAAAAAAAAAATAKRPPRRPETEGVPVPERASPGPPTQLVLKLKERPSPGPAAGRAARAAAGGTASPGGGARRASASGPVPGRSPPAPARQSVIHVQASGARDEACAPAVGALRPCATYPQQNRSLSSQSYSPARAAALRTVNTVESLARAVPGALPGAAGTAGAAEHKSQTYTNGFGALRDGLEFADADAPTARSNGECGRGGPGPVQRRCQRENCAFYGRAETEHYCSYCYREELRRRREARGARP
Outline: as §1

UniProt Q9P2H5 = biological target: T3, UniProt Q9P2H5
T3 sequence (whole entry): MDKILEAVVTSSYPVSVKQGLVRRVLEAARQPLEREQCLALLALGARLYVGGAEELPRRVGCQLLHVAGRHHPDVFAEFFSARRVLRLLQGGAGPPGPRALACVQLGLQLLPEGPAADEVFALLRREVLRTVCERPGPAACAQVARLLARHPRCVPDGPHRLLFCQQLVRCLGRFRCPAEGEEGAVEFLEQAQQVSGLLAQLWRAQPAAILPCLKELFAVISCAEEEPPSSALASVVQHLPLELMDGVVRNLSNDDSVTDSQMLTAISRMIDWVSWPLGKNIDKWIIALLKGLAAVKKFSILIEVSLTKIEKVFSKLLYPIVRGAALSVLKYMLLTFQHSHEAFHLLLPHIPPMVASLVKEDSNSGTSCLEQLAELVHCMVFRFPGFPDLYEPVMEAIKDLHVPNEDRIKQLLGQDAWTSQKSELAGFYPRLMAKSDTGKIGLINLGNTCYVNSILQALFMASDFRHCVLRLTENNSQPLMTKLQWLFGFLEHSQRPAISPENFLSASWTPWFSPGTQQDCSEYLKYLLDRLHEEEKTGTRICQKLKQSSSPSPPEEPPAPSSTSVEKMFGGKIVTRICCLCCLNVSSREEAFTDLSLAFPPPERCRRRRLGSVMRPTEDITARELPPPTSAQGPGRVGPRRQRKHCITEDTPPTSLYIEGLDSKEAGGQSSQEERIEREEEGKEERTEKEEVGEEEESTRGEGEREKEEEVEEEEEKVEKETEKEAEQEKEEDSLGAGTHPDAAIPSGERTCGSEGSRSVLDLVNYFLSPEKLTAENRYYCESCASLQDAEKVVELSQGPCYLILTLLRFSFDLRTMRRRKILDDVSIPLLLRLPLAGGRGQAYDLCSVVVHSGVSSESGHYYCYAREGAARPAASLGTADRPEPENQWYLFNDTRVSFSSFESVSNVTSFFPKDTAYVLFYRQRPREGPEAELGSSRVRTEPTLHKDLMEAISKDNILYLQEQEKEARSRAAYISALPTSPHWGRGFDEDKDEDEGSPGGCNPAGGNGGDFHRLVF
Outline: as §1

UniProt Q9UGI0 = biological target: T4, UniProt Q9UGI0
T4 sequence (whole entry): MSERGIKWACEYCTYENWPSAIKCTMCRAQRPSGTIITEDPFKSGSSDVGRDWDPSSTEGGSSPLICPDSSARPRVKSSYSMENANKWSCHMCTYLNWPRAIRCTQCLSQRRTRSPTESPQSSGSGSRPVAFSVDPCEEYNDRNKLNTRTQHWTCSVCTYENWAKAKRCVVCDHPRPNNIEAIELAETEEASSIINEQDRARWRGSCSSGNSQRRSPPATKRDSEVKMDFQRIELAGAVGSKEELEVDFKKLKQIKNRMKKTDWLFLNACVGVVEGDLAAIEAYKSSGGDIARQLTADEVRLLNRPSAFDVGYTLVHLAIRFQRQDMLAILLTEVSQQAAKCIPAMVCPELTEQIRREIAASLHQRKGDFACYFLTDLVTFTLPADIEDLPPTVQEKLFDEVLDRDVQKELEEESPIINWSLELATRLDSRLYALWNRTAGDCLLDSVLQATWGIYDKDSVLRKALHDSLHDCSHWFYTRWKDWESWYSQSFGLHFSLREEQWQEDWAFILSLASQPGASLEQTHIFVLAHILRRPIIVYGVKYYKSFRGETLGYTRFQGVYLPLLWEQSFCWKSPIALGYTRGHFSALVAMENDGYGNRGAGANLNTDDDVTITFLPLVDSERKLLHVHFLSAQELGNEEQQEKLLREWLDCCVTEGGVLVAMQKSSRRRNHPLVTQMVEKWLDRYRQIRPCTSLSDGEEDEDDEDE
Outline: as §1

YOD1 = biological target: T5, YOD1 (UniProt Q5VVQ6)
T5 sequence (whole entry): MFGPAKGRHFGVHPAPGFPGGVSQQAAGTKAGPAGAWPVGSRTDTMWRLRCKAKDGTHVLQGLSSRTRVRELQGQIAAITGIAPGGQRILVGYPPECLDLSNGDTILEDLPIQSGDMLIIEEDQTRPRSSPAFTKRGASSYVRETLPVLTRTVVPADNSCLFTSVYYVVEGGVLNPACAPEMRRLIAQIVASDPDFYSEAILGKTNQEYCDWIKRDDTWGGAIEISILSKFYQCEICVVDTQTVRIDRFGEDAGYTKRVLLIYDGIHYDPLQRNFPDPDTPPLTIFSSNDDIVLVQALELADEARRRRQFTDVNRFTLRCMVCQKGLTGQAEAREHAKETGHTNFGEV
Outline: as §1

Measured: log2 ratio of Biotin-Ahx-Ub-VS probe labelling

Sequence of UniProt O00487 (O00487 whole entry): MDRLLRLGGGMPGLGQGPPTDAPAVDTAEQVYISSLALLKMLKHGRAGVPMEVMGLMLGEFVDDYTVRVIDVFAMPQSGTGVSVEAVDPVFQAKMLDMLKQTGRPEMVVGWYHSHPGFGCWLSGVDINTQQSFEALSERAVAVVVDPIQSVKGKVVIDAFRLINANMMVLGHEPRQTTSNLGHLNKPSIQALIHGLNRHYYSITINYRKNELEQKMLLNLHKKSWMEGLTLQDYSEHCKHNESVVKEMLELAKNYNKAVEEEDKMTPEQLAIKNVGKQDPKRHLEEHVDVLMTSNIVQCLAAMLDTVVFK
Sequence of UniProt O00507 (O00507 whole entry): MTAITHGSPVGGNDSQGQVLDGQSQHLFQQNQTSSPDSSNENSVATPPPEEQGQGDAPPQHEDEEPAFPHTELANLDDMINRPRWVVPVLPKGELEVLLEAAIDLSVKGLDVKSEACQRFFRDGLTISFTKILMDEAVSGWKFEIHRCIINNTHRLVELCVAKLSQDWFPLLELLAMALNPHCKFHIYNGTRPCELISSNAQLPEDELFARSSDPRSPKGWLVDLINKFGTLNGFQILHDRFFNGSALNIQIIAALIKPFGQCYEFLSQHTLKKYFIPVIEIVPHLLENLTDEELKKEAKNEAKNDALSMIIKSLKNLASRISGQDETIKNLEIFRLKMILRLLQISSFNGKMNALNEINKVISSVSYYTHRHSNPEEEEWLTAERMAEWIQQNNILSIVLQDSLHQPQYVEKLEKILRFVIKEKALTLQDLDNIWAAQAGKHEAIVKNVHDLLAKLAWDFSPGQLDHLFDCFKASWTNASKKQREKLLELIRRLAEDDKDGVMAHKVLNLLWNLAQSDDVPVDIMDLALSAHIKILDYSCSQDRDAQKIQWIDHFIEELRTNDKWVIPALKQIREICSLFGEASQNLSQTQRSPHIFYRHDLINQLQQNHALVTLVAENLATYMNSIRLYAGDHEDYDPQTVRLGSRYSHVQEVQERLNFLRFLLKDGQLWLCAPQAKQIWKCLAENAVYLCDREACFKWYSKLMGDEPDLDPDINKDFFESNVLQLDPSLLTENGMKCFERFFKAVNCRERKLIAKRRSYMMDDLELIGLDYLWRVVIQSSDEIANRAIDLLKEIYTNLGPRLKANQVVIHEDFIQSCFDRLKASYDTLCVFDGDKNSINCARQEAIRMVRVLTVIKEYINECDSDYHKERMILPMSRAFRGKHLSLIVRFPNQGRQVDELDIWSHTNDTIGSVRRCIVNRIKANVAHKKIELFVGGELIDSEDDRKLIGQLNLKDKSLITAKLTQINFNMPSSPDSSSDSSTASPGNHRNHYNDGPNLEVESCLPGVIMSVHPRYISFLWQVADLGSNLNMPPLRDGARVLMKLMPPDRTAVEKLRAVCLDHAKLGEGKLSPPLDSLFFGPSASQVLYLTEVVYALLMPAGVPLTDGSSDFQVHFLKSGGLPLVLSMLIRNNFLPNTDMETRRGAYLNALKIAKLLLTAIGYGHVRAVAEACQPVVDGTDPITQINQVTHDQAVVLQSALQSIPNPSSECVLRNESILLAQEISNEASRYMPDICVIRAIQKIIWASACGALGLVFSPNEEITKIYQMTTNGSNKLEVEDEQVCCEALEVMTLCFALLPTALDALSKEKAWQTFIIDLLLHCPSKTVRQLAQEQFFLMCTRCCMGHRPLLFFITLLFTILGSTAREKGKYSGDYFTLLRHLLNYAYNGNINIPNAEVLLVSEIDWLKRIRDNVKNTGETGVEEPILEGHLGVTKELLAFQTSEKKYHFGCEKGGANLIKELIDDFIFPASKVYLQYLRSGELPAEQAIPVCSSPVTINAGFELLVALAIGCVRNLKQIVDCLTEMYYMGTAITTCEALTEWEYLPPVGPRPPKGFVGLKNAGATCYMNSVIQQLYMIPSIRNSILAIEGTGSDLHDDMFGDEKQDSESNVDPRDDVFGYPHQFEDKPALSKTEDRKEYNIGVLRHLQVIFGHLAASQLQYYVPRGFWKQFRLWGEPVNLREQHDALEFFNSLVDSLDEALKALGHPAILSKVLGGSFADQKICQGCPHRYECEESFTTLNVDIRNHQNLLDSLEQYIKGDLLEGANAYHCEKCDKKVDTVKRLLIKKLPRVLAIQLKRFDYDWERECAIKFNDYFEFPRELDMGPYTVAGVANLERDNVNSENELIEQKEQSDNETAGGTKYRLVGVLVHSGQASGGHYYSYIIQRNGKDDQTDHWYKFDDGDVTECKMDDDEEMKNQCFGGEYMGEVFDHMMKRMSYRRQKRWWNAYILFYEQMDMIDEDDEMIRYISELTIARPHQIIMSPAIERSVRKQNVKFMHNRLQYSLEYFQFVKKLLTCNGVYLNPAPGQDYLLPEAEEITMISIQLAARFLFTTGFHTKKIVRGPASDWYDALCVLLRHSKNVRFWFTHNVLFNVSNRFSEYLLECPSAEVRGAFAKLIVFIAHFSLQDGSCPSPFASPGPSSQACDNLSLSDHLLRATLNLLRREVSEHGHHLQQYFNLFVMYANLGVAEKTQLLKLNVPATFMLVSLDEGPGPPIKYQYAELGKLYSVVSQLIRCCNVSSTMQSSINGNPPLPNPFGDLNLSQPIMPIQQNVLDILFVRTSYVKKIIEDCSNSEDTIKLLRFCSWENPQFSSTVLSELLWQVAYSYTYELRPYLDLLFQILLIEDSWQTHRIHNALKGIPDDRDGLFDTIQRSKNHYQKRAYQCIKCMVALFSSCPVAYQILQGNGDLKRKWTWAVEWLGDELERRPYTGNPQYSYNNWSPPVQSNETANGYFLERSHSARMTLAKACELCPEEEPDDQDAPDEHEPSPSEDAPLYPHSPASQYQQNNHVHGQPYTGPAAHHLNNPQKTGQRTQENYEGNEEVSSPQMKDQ
Sequence of UniProt P51784 (P51784 whole entry): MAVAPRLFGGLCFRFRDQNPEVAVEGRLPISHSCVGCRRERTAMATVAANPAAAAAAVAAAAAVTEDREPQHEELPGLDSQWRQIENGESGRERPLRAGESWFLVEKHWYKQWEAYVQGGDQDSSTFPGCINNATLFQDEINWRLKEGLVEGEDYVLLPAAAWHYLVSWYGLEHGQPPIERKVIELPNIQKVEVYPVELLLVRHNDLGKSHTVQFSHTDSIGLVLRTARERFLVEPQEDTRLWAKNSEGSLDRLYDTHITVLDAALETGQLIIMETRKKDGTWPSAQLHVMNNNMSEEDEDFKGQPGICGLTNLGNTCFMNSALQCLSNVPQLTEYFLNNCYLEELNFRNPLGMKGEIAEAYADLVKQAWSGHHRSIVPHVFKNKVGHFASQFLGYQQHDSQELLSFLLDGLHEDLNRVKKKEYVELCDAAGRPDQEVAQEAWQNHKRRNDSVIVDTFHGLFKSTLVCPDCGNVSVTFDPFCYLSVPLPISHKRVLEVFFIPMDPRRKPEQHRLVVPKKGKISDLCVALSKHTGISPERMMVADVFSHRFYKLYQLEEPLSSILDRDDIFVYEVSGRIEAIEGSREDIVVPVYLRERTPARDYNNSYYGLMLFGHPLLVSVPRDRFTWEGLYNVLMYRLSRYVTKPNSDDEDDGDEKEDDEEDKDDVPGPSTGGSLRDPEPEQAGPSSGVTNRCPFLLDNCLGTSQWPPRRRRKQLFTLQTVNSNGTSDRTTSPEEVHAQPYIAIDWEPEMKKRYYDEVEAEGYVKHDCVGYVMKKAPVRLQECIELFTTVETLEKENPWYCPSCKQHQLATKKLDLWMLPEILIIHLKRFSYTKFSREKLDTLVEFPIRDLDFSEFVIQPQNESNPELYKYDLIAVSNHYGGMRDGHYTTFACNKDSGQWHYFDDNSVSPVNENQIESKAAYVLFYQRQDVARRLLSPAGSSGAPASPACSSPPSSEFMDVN

O=C(CCl)N1CCC(C(O)c2ccc(F)cc2)CC1 (centres undefined)
inactive: USP9X 0.23 | UniProt O00487 0.0841 | UniProt O00507 -0.0622 | UniProt P51784 0.5 | UniProt Q5T2D3 -0.0566 | UniProt Q8TE49 -0.301 | UniProt Q9P2H5 0.167 | UniProt Q9UGI0 -0.181 | YOD1 -0.00174
